Sampled rows, rich in hits. Any-hit rate of the full collection: about 7.5%.
FLuc modulator = counter-screen for miR-21 project: firefly luciferase inhibitors or activators. purified FLuc, Km substrates, luminescence inhibition. hit rate 6.9% among 360,000. Potency, µM (top dose mostly 57.5 µM), without a hit: at the top dose activity change, negative = inhibition, most hits filed as inhibitors. P08659;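 also: plate controls were vehicle for no effect and reference inhibitor for full effect; nearly all actives have a fitted effect of over 55% in size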
Target sequence (P08659 whole entry, looked up): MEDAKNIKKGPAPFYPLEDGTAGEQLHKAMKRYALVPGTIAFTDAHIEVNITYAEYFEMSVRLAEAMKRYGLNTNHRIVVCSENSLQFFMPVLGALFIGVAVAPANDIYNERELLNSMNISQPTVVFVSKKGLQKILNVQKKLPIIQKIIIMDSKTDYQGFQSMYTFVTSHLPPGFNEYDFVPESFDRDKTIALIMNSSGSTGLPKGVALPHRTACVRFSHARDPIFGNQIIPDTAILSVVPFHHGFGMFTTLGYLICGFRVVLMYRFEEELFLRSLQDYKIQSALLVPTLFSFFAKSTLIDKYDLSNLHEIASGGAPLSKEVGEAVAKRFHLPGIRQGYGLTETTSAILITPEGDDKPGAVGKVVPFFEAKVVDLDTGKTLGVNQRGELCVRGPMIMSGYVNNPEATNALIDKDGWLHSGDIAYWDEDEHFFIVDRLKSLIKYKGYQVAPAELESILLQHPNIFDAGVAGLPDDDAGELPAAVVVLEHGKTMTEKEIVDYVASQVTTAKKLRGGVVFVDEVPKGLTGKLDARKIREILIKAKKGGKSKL
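Biochemical qHTS of compounds, final roughly 60 µM downward over six points, against 10 nM purified firefly luciferase using Km concentrations of substrates (10 uM D-luciferin, 10 uM ATP) in Tris acetate pH 7.5 buffer; luminescence output.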
ELG1 genotox = induces genotoxicity in HEK293T cells with luciferase-tagged ELG1; Potency, µM (top dose mostly 46 µM), for the others: at the highest dose activity change, positive = activation, hits mostly activators; HEK293T ELG1-luciferase reporter, luminescence, 16 h; hit rate 1.3% among 330,000; AID 504466; also: % of control where 0% means no effect; nearly all actives have a fitted effect of over 60% in size
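ELG1-luciferase HEK293T cells, 2,000/well; compound pinned in; 16 hr, 37 °C, 5% CO2; ONE-Glo, 30 min RT; luminescence on CCD imager.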
Rab9 prom act = activates the Rab9 promoter. hit rate 2.8% among 320,000. AID 485297. Potency, µM (titrated, usually from 9.22 µM), for inactives: at the top dose activation, negative = inhibition, hits mostly activators. Huh7 Rab9 promoter-luciferase reporter, luminescence, 24 h; also: % of control where 0% means no effect; nearly all actives have a fitted effect of over 60% in size
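Steps: seed 1500 Huh7 Rab9-luc cells per well, rest 2 h at 37 °C; add compound in DMSO; incubate 24 h; add luciferase reagent, 10 min ambient; read luminescence.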
SMN2 splice up = enhancers of SMN2 splice variant expression; HEK293 SMN2-luciferase splicing reporter, luminescence, 30-36 h; Potency, µM (titrated, usually from 46.1 µM), without a hit: at the top dose activity change, positive = activation, most hits filed as activators; hit rate 2.8% among 210,000; AID 1458; also: % of control where 0% means no effect; nearly all actives have a fitted effect of over 55% in size
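HEK293 cells carry an SMN2 […]–luciferase reporter in which exon 7 inclusion puts luciferase in frame. Cells were plated 10-12 h before compound addition, then incubated 30-36 h at 37C. ONE-Glo luminescence was read; sodium butyrate at 4.5 mM final served as control.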
NPC1 prom act = NPC1 promoter activation | Huh7 NPC1 promoter luciferase reporter, 24 h | Potency, µM (titrated, usually from 9.22 µM), for inactives: at the highest dose activation, usual class: activators | hit rate 2.4% among 320,000 | AID 485313; also: % of control where 0% means no effect; nearly all actives have a fitted effect of over 60% in size
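Luminescence read-out of NPC1 promoter-driven luciferase in stably transfected Huh7 cells; compounds delivered in DMSO and left 24 h at 37C, 5% CO2, qHTS titration format.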
Luc counter = blocks Kinase-Glo luciferase, a counter-screen artifact; AID 1379; hit rate 0.28% among 200,000; Potency, µM (top dose mostly 38.3 µM), for inactives: at the highest dose activity change, negative = inhibition, usual class: inhibitors; Q27757; Kinase-Glo luciferase, ATP luminescence, 8 min; also: % is scaled to controls: 0 for no effect and ±100 for the full control effect; nearly all actives have a fitted effect of over 60% in size
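Inhibition of Kinase-Glo luciferase light generation was assessed at 10 uM ATP in pH 7.2 imidazole buffer, with luminescence measured after eight minutes at ambient temperature.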
An asterisk follows results filed as active; [ ] = dose if it differs, or a comment. Calls follow the shape of the dose curve; as a rule, active = well fitted curve in the direction sought with a large enough effect; inconclusive = small, poorly fitted or top-dose-only effect, or another doubt; inactive = no such curve, though single readings can be large; an effect the other way counts as inactive or inconclusive. Potency is read from the fitted curve at half-maximal effect.

Cc1nonc1C(=O)N/N=C/c1ccc(O)c(O)c1 was read as FLuc modulator inconclusive, ELG1 genotox 3%, Rab9 prom act -14%, SMN2 splice up -11%, NPC1 prom act -9% and Luc counter 6.3µM*.
`Cc1ccc2c(nc3s/c(=C\c4ccc(-c5ccccc5C(=O)O)o4)c(=O)n32)c1C` gave FLuc modulator 5.4µM*, ELG1 genotox 0%, Rab9 prom act -1% and NPC1 prom act 2%.
O=C(c1cc(=O)[nH]c2ccccc12)N1CCN(c2ccccc2)CC1 was read as FLuc modulator 2%, ELG1 genotox 0%, Rab9 prom act 1% and NPC1 prom act -2%.
`Cc1ccc2sc(NC(=O)CSc3nc(C)cc(C)c3C#N)nc2c1` gave FLuc modulator 3.8µM*, ELG1 genotox inconclusive, Rab9 prom act 28%, SMN2 splice up 2.5µM*, NPC1 prom act inconclusive and Luc counter -1%.
For CC(C)OCCCNC(=O)c1cn(C)c2ccc(S(=O)(=O)N3CCCCCC3)cc2c1=O the results were FLuc modulator 2% and SMN2 splice up inconclusive.
For O=C1CCCN1CC(O)CS(=O)(=O)Cc1ccc(Cl)c(Cl)c1 (stereo not drawn) the results were FLuc modulator 0%, ELG1 genotox 1%, Rab9 prom act 0%[1.84 µM] and NPC1 prom act 0%.
`C[C@@H](CO)NC(=O)c1ccc2c3n(nc2c1)-c1ccccc1CO3` gave FLuc modulator 0.6µM*, ELG1 genotox inconclusive, Rab9 prom act inconclusive and NPC1 prom act 0.45µM*.
Screening Cc1ccc(C)c(C(=O)CSc2nc3cc(C(=O)NC4CCCC4)ccc3c(=O)n2CC2CCCO2)c1 (stereo not drawn) returned FLuc modulator -2%.
O=C(OCc1ccc([N+](=O)[O-])cc1)c1ccc2ccccc2n1 was read as FLuc modulator -13%, ELG1 genotox 3%, Rab9 prom act -2% and NPC1 prom act 0%.
Cc1c(C(=O)Nc2ccc(F)cc2F)oc2ccc3c(c12)C(=O)CC(C)(C)O3 was read as FLuc modulator 1.1µM*.
CCOc1ccc(C(=O)O/N=C(\N)c2ccccn2)cc1 was read as FLuc modulator 0.085µM*, ELG1 genotox inconclusive, Rab9 prom act 0.5µM* and NPC1 prom act 0.1µM*.
For Cc1ccc(C(=O)c2coc3ccc(OCC(=O)O)cc23)cc1 the results were FLuc modulator 21µM*, ELG1 genotox 3%, Rab9 prom act 3%, SMN2 splice up inconclusive, NPC1 prom act -2% and Luc counter 0%.
Cc1nc2ccccc2cc1OCc1ccccc1 was read as FLuc modulator 17µM*, ELG1 genotox -2%, Rab9 prom act -12%, SMN2 splice up -63%, NPC1 prom act -9% and Luc counter -2%.
Screening [O-][n+]1c2c(nc3c1-c1ccccc1C3O)CCCC2 (stereo not drawn) returned FLuc modulator -4%, ELG1 genotox inconclusive, Rab9 prom act inconclusive, SMN2 splice up inconclusive, NPC1 prom act 25% and Luc counter -1%.
Screening CCC(=O)c1ccc(OCc2ccc(C(=O)OC)cc2)c(OC)c1 returned FLuc modulator -2%, ELG1 genotox 4%, Rab9 prom act 29%, SMN2 splice up inconclusive, NPC1 prom act 17% and Luc counter -2%.
For O=C(Nc1ccccc1OCc1cc(=O)n2ccccc2n1)Nc1ccccc1C(F)(F)F the results were FLuc modulator -1%.
CN1CC[C@@]2(CCCN(C(=O)c3cccn3C)C2)C1 was read as SMN2 splice up -14% and Luc counter -1%.
`O=C(Nc1nnc(-c2ccco2)s1)c1ccccc1` gave FLuc modulator 3µM*, ELG1 genotox 1.2µM*, Rab9 prom act 0.4µM*, SMN2 splice up 2µM*, NPC1 prom act 0.79µM* and Luc counter -7%.
For O=C(Nc1cccc(NC(=O)c2cccs2)c1)c1ccc(Br)cc1 the results were FLuc modulator inconclusive, ELG1 genotox -7%, Rab9 prom act 3% and NPC1 prom act -9%.
Screening COCCn1c(C)cc(C(=O)Cn2nc(C(=O)O)c3ccccc3c2=O)c1C returned FLuc modulator 1.2µM*, ELG1 genotox 8.2µM*, Rab9 prom act inconclusive, SMN2 splice up 25%, NPC1 prom act 30% and Luc counter -4%.
COc1ccc(-n2nc(C(=O)NCC(=O)N3CCCC3)c3ccccc3c2=O)cc1 was read as FLuc modulator 12µM*, ELG1 genotox 3%, Rab9 prom act 0% and NPC1 prom act 3%.
Screening CC(=O)c1ccc(NC(=O)COCc2cc(-c3ccco3)on2)cc1 returned FLuc modulator 3%.
CC1CC(=O)N(CC(=O)Nc2ccc(OC(F)(F)F)cc2)c2ccccc2S1 (stereo not drawn) was read as FLuc modulator 5% and SMN2 splice up 4%.
COc1ccc(-c2cc(-c3ccc(C)cc3)n[nH]2)c(O)c1 was read as FLuc modulator 4.8µM*, ELG1 genotox inconclusive, Rab9 prom act 1.3µM* and NPC1 prom act 1.3µM*.
C/C(=N\NC(=O)c1cc2ccccc2cc1O)c1ccc2c(c1)OCO2 was read as FLuc modulator 9.5µM*, ELG1 genotox 10%, Rab9 prom act 25%, SMN2 splice up 15%, NPC1 prom act 21% and Luc counter -9%.
`CSc1nc2ccc3nc(NC(=O)c4cccs4)sc3c2s1` gave FLuc modulator 2.1µM*, ELG1 genotox inconclusive, Rab9 prom act 4µM*, SMN2 splice up 7%, NPC1 prom act 3.2µM* and Luc counter -2%.
`O=C(COc1ccc(Cl)cc1)Nc1ccc2[nH]ncc2c1` gave FLuc modulator -16%, ELG1 genotox -3%, Rab9 prom act -1% and NPC1 prom act 3%.
For Cc1ccc2nc(-c3ccco3)c(Nc3ccc4c(c3)OCCO4)n2c1 the results were FLuc modulator 11µM* and SMN2 splice up 8%.
CCc1ccc(S(=O)(=O)Nc2cccc(-c3ccc4nncn4n3)c2)s1 was read as FLuc modulator 1%, ELG1 genotox 10%, Rab9 prom act -3%, SMN2 splice up -31%, NPC1 prom act -12% and Luc counter 2%.
`CONC(=O)C1CCN(C(=O)OCc2ccccc2)CC1` gave FLuc modulator -16%, ELG1 genotox 5%, Rab9 prom act inconclusive, SMN2 splice up 7.9µM*, NPC1 prom act inconclusive and Luc counter 3%.
